Screening results: PubChem, several laboratories
CHT inh – human CHT choline transport inhibition; CHT-expressing cells, membrane potential dye, choline response; stronger effect = lower value; B-score at 10 µM; 310,000 tested, 0.86% active; AID 488975;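 active means B-score over 3 SD under the library average, and starting fluorescence ratio not unusually high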;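 further: choline stimulus applied at its EC90 after an EC20 pre-addition; B-score computed on integrated fluorescence ratio after choline addition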
Mot1-301 SUMO – SUMOylation pathway inhibition by Mot1-301 growth rescue. growth rescue, % at 18.8 µM. S. cerevisiae Mot1-301 growth rescue, ATP luminescence, 38.5C; percent above DMSO median, 100 means doubled. AID 2716. 320,000 tested, 1% active;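 active means every valid replicate shows activation above 250% relative to neutral control wells; inactive means the rest, any valid replicate at or below 250%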;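 further: OY570 slx delta 5 strain wells were the positive control but not used for scaling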
MEKK3 PB1 HTS – raises or lowers MEK5 binding to the human MEKK3 PB1 domain. binding response (% of control), % at 10 µM. AID 1529. bead-based flow cytometry, Alexa488-MEK5 binding to MEKK3; actives lie on both sides; 0 = blocked by unlabeled MEK5, 100 = vehicle. 290,000 tested, 1.4% active. Q99759;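 active means binding response more than 3 SD above or below the average of its plate-row segment, actives on both sides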;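 further: Alexa488 bead fluorescence after subtracting the streptavidin-only scavenger bead signal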
Target sequence (Q99759 whole entry, looked up, the tested form may be a part): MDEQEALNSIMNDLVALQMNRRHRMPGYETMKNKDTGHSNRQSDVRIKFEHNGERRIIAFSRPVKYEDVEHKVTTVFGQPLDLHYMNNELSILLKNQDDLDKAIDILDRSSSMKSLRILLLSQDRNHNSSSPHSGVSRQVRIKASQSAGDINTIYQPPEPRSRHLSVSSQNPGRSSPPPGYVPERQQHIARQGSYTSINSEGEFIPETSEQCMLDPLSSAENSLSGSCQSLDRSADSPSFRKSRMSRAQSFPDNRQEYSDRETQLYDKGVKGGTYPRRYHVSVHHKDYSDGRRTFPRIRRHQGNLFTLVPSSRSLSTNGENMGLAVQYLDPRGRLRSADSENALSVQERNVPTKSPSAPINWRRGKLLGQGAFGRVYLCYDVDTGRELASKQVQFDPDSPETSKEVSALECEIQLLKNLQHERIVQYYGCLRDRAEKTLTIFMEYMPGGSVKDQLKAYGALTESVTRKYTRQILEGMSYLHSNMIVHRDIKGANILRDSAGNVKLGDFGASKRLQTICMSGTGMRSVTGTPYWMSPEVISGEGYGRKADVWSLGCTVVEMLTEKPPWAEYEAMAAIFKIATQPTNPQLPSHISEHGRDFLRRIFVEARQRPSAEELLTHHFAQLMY
MEKK2wt PB1 HTS – raises or lowers MEK5 binding to wildtype human MEKK2 PB1 domain | binding response (% of control), % at 10 µM | AID 1531 | 290,000 tested, 1.1% active | bead flow cytometry, Alexa488-MEK5 binding to MEKK2 WT; actives lie on both sides; in the data active means binding response below about 67% or above about 130%
MEKK2mut PB1 HTS – signal of MEK5 binding to mutant human MEKK2 PB1 domain | bead flow cytometry, Alexa488-MEK5 binding to MEKK2 mutant | percent response, % at 10 µM | 290,000 tested, 0.35% active; in the data active means percent response above about 24%, passing the limit was not always enough
CHT PAM – allosterically activates the human high affinity choline transporter; 310,000 tested, 0.49% active; CHT-expressing cells, membrane potential dye, choline EC20; stronger effect = higher value; LV-AA mutant CHT in HEK293 cells; AID 488977; B-score at 10 µM; Q9GZV3;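 active means initial fluorescence not abnormally high and integrated response B-score, plate-corrected, over 3 SD above library mean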
Mot1 SUMO dose – inhibits SUMO pathway, affecting Mot1-301 yeast growth; AID 493004; 2,300 tested, under 10 active; shares compounds with Mot1-301 SUMO; S. cerevisiae Mot1-301 galactose growth, ATP luminescence, 24 h; -100 = growth of slx-deleted rescue strain; growth activity, percent, % at 42 µM;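 active means Signal drops as the depositor expects, and the fitted half-maximal dose is no more than ten times the top valid tested dose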;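 further: more negative values mean stronger growth rescue toward the control strain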
* = called active by the depositor; i = inactive; / = not tested or not shown; + = active, no number; ! = not confirmed by another sample. This is a sample that favours compounds with a hit; in the whole collection about 4.1% have one here.

SMILES	CHT inh	Mot1-301 SUMO	MEKK3 PB1 HTS	MEKK2wt PB1 HTS	MEKK2mut PB1 HTS	CHT PAM	Mot1 SUMO dose
CC(=O)Nc1cccc2c1C(=O)N(c1ccccc1C)C2=O	i	518*	90	86	-9	i	-1
O=C(N/N=C/c1ccc(Cl)s1)c1ccccc1[N+](=O)[O-]	i	805*	92	95	-7	i	1
CC1CCC2(CC1)NC(=O)N(CC(=O)NCc1cccs1)C2=O (stereo not drawn)	i	36	123	99	3	i	/
S=C(Nc1ccc(Cl)cc1)N1CCN(Cc2ccccc2)CC1	i	590*	91	92	-11	i	0
Cc1cc2[nH]ncc2cc1NC(N)=S	i	-3	103	100	0	i	/
CCN(C(=O)COC(=O)c1cc([N+](=O)[O-])ccc1N1CCOCC1)C1CCCCC1	i	538*	/	/	/	i	1
COc1ccc(S(=O)(=O)N2CCCCCC2)cc1C(=O)N1CCN(c2ccccc2O)CC1	i	-40	/	/	/	i	/
Cc1nn(C)cc1/C=N/NC(=O)C(C)(C)Oc1ccc(Cl)cc1	i	-15	89	85	-10	i	/
O=C(Nc1cccc(S(=O)(=O)NC2=NCCC2)c1)c1ccc(C(F)(F)F)cc1	/	-10	/	/	/	/	/
COC(=O)Nc1ccc(S(=O)(=O)N2CCC(C(=O)NCc3ccc4c(c3)OCO4)CC2)cc1	/	-11	/	/	/	/	/
CC1CN(Cc2ccccc2)c2nc3c(c(=O)[nH]c(=O)n3C)n2C1 (stereo not drawn)	i	475*	97	101	-2	i	0
CCn1c(SCC(=O)Nc2ccc(N3CCOCC3)cc2)nnc1C1CC1	/	-9	/	/	/	/	/
CN(CC(=O)Nc1sccc1C#N)Cc1ccccc1	i	487*	90	91	-3	i	0
Fc1ccc(-c2n[nH]c(=S)n2CC2CCCO2)cc1 (stereo not drawn)	i	393*	94	99	2	i	0
CC(C)(C)c1ccc(CN(Cc2ccccc2)C(c2ccccn2)c2nnnn2C(C)(C)C)cc1 (stereo not drawn)	i	505*	104	99	1	i	0
CCOC(=O)C1CCN(C2CC(=O)N(c3ccc(OCC)cc3)C2=O)CC1 (stereo not drawn)	i	318	104	99	0	i	/
CN1CCN(CCCNC(=O)c2ccc(Cn3c(=S)[nH]c4ccc(Br)cc4c3=O)cc2)CC1	i	-3	103	108	-1	i	/
COc1ccc(C(=O)/C=C/Nc2ccc(S(N)(=O)=O)cc2)cc1OC	i	17	99	98	-5	i	/
CC(C)[C@H](NC(=O)C1CCCC1)c1nc2ccccc2[nH]1	i	-13	107	101	0	i	/
Cc1ccccc1CN1C2=NCCN2c2ccccc21	i	25	104	107	3	i	/
COc1ccc(OC)c(N(CC(=O)Nc2ccccc2)S(C)(=O)=O)c1	i	-20	100	101	3	i	/
O=C(Nc1ccccc1)N1CCCN(c2c(Cl)cncc2Cl)CC1	i	8	91	91	-4	i	/
CC(NC(=O)C1CCCCC1)C(=O)NC1=NCCS1 (stereo not drawn)	i	566*	95	93	-2	i	0
CCN1CCN(c2ccccc2NC(=O)c2ccc(-n3cccn3)cc2)CC1	/	6	/	/	/	/	/
COc1ccc(OC)c(NC(=O)CN(C)S(=O)(=O)c2ccc(Cl)cc2)c1	i	415*	108	103	3	i	0
SMILES	CHT inh	Mot1-301 SUMO	MEKK3 PB1 HTS	MEKK2wt PB1 HTS	MEKK2mut PB1 HTS	CHT PAM	Mot1 SUMO dose
O=C(CCCN1C(=O)C(c2ccccc2)Oc2cccnc21)NCCc1ccc(Cl)cc1 (stereo not drawn)	i	268	100	98	-4	i	/
CCOc1ccc2nc(C(C)O)[nH]c2c1 (stereo not drawn)	i	+	91	95	-3	i	1
CSc1ccccc1NC(=O)COc1nsnc1N1CCOCC1	i	413*	99	102	-4	i	0
O=C(NNC(=O)c1ccc(-n2cncn2)c([N+](=O)[O-])c1)c1ccc(Cl)cc1	i	672*	/	/	/	i	0
Cc1ccc(-c2nn(CC(=O)NCC3CCCO3)c(=O)c3ccccc23)cc1 (stereo not drawn)	i	-12	99	104	9	i	/
O=C(NCCc1ccccc1)C1CC(=O)N(CCc2ccccc2)C1 (stereo not drawn)	i	21	101	101	3	i	/
CC1Cc2ccccc2N1C(=O)Cn1c(=O)cc(O)c2ccccc21 (stereo not drawn)	i	636*	105	99	2	i	0
N#CC1=C(N)Oc2cc(O)ccc2C1c1ccccc1 (stereo not drawn)	i	6	101	102	-3	i	/
Cc1ccc(S(=O)(=O)Nc2n[nH]nc2C(=O)NC2CCCCC2)cc1	i	517*	102	96	0	i	0
O=C(O)c1cc(Cl)c(Cl)cc1C(=O)Nc1cccnc1	i	191	119	112	0	i	/
O=C1C2CCCN2C(=S)N1C1CCCCC1 (stereo not drawn)	i	622*	104	102	4	i	-1
Cc1cc(NC(=O)CCC(=O)N(CC(=O)NC2CCCC2)c2ccc(Cl)c(Cl)c2)no1	i	-8	102	101	-4	i	/
CC(C)(C)CC(=O)Nc1cc(S(=O)(=O)N2CCOCC2)ccc1N1CCCC1	i	508*	99	104	3	i	0
COc1ccccc1NC(=O)Nc1nc(CC(=O)Nc2cc(F)ccc2F)cs1	i	-7	/	/	/	i	/
COc1cccc(CN2CCN(Cc3cccn3-c3cccnc3)CC2CCO)c1 (stereo not drawn)	i	115	102	98	-6	i	/
CCc1ccc(N2C(=O)CC(N3CCC(C(=O)OC)CC3)C2=O)cc1 (stereo not drawn)	i	491*	106	105	5	i	-1
O=C(NNC(=O)c1cccc(C(F)(F)F)c1)c1ccncc1	i	49	98	104	-1	i	/
CCCCOc1ccc([N+](=O)[O-])cc1C(=O)O	i	1	101	97	-2	i	/
Cc1cc(NC(=O)CC2CCCC2)ccc1Br	i	386*	99	99	-5	i	-1
Cc1cc(C)c(NC(=O)Cn2c([N+](=O)[O-])cnc2C)c(C)c1	i	+	101	107	3	i	0
O=C(N1CCCC1)N1CCN(S(=O)(=O)c2ccccc2)CC1	i	1	103	100	3	i	/
